From PubChem BioAssay (NCI)
Values joined by “and” are separate entries in the source; they are usually repeats but may differ in a detail not shown here. Equal entries are not always repeated. The panel holds about 83,000 compounds, 20% with a hit somewhere; the sample as a whole holds those more often.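 The test compound was applied at a single concentration to cells in 96-well plates for 48 hours, and percent growth was recorded.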 Active and inactive are the calls of the source. Rule for the calls: active = growth percent below 10; inactive = the rest.

Key:
Experiment in all cases: NCI-60 one-dose screen, 48 h (100 = growth as untreated, 0 = no growth, -100 = all killed)
Details in all cases: 10 µM unless noted
HCT-15 colon = test system: HCT-15 colon
HT29 colon = test system: HT29 colon
SNB-75 CNS = test system: SNB-75 CNS
SNB-19 CNS = test system: SNB-19 CNS
U251 CNS = test system: U251 CNS
PC-3 prostate = test system: PC-3 prostate
SK-MEL-5 melanoma = test system: SK-MEL-5 melanoma
UACC-62 melanoma = test system: UACC-62 melanoma
LOX IMVI melanoma = test system: LOX IMVI melanoma
SK-MEL-28 melanoma = test system: SK-MEL-28 melanoma
SK-MEL-2 melanoma = test system: SK-MEL-2 melanoma
EKVX NSCLC = test system: EKVX NSCLC
SN12C renal = test system: SN12C renal
UO-31 renal = test system: UO-31 renal
TK-10 renal = test system: TK-10 renal
ACHN renal = test system: ACHN renal
CAKI-1 renal = test system: CAKI-1 renal
CCRF-CEM leukemia = test system: CCRF-CEM leukemia
MOLT-4 leukemia = test system: MOLT-4 leukemia
A498 renal = test system: A498 renal

Row | Compound | growth (HCT-15 colon) | growth (HT29 colon) | growth (SNB-75 CNS) | growth (SNB-19 CNS) | growth (U251 CNS) | growth (PC-3 prostate) | growth (SK-MEL-5 melanoma) | growth (UACC-62 melanoma) | growth (LOX IMVI melanoma) | growth (SK-MEL-28 melanoma) | growth (SK-MEL-2 melanoma) | growth (EKVX NSCLC) | growth (SN12C renal) | growth (UO-31 renal) | growth (TK-10 renal) | growth (ACHN renal) | growth (CAKI-1 renal) | growth (CCRF-CEM leukemia) | growth (MOLT-4 leukemia) | growth (A498 renal)
1 | O=C(N/N=C/c1ccc(Cl)o1)c1[nH]c2ccc(Br)cc2c1-c1ccccc1 | -33.9% (active) | -34.6% (active) | -32.9% (active) | 9.24% (active) | -89.9% (active) | 15.7% (inactive) | -74.7% (active) | 3.42% (active) | -58.2% (active) | 2.44% (active) | 12.3% (inactive) | 12% (inactive) | -60.9% (active) | -34.5% (active) | -11.7% (active) | -46% (active) | -0.252% (active) | -2.11% (active) | 3.03% (active) | 
2 | COc1ccc(/C=C/c2nc3ccccc3c(=O)n2CC(=O)Nc2ccccc2)cc1 | 79.9% (inactive) | 83.3% (inactive) | -35% (active) | 29.1% (inactive) | 16.3% (inactive) | 84.7% (inactive) | 71.6% (inactive) | 78.6% (inactive) | 26.9% (inactive) |  | 81.2% (inactive) | 63.1% (inactive) | 8.23% (active) | -33% (active) | -9.9% (active) | -60% (active) | 35.1% (inactive) | 88.3% (inactive) | 86.7% (inactive) | -43% (active)
3 | COc1ccccc1/C=C/c1cccc(NC(=S)NCCCCN(C)C)c1 | -100% (active) | -59% (active) | -80.1% (active) | -84.1% (active) | -64.7% (active) | -46.9% (active) | -97% (active) | -98.5% (active) |  | -98.8% (active) | -81.4% (active) | -91.7% (active) | -96.6% (active) | -84.9% (active) | -82.7% (active) | -100% (active) | -87.8% (active) | -38.8% (active) | -32.9% (active) | -65.9% (active)
4 | O=C(Nc1nc2ccccc2s1)Nc1ccccc1Cl | 94.3% (inactive) | 98.5% (inactive) | 20.4% (inactive) | 70.4% (inactive) | 55.7% (inactive) | 85.3% (inactive) | 95.3% (inactive) | 93.8% (inactive) | 79.4% (inactive) |  | 99.9% (inactive) | 64.5% (inactive) | 83.9% (inactive) | 66.8% (inactive) | 84.7% (inactive) | 49.3% (inactive) |  | 97.5% (inactive) | 107% (inactive) | 162% (inactive)
5 | COc1ccc(Nc2nnc(-c3c[nH]c4ccccc34)o2)cc1 | 69% (inactive) | 106% (inactive) | 78.8% (inactive) | 95.2% (inactive) | 97.6% (inactive) | 78.6% (inactive) | 90.6% (inactive) | 82.2% (inactive) |  | 107% (inactive) | 92% (inactive) | 68% (inactive) | 58.6% (inactive) | 62.6% (inactive) | 135% (inactive) | 89.6% (inactive) | 72.9% (inactive) | 7.79% (active) | 40.3% (inactive) | 130% (inactive)
6 | COc1ccc(C2=Nc3c(N)nc(N)nc3NC(c3ccc(Oc4nc(Nc5ccc(F)cc5)nc(N(C)C)n4)c(OC)c3)C2)cc1 (stereo unspecified) | 48.7% (inactive) | 46.4% (inactive) | 51% (inactive) | 76.5% (inactive) | 65.3% (inactive) | 49.1% (inactive) | 51.5% (inactive) | 98.3% (inactive) | 63.1% (inactive) |  | 92.4% (inactive) | 67.2% (inactive) | 90.2% (inactive) | 52.5% (inactive) | 86.4% (inactive) | 99% (inactive) | 58% (inactive) | 50.1% (inactive) | 18.4% (inactive) | 68.9% (inactive)
7 | COc1cc(CNC(=O)C[C@H](C)CCC=C(C)C)ccc1OCc1cn(-c2ccccc2Cl)nn1 | 53.8% (inactive) | 76.7% (inactive) | 60% (inactive) | 61.3% (inactive) | 80.6% (inactive) | 49.4% (inactive) | 5.29% (active) | 39.6% (inactive) | 56.4% (inactive) |  | 53.3% (inactive) | 54% (inactive) | 69.6% (inactive) | 30.3% (inactive) | 93.1% (inactive) | 67.6% (inactive) | 46.3% (inactive) | 40.1% (inactive) | 16.3% (inactive) | 107% (inactive)
8 | O=C1C=CC(=CC=C2N(Cc3ccc4ccccc4c3)c3ccccc3N2Cc2ccc3ccccc3c2)C=C1 | 94.7% (inactive) and 95.3% (inactive) | 15.1% (inactive) and 13.2% (inactive) | 39.6% (inactive) and 26.9% (inactive) | 8.3% (active) and 11.1% (inactive) | 17.4% (inactive) and 17.6% (inactive) | 18.6% (inactive) and 16.6% (inactive) | -64.3% (active) and -51.3% (active) | 2.32% (active) and 11.9% (inactive) |  | 16.7% (inactive) and 20.5% (inactive) | -12.8% (active) and -12.7% (active) | 33.7% (inactive) and 32.9% (inactive) | 6.94% (active) and 13.3% (inactive) | 103% (inactive) and 98.5% (inactive) | 63.6% (inactive) and 74% (inactive) | 77.2% (inactive) and 78.6% (inactive) | 77.6% (inactive) and 70.8% (inactive) | 21.7% (inactive) and 10.9% (inactive) | 22.5% (inactive) and 17.6% (inactive) | 106% (inactive) and 109% (inactive)
